# The list is not random: actives were taken first. Their share in the collection is about 19%.
# TDP1 cell noCPT: qHTS for Inhibitors of human tyrosyl-DNA phosphodiesterase 1 (TDP1): qHTS in cells in absence of CPT | 420,000 tested, 15% active | DT40 Tdp1-/- hTDP1 cells, no CPT, ATP luminescence, 48 h | Potency, µM (doses to about 46.2 µM), most hits filed as inhibitors | AID 686978, 2013; further: nearly all actives have a fitted effect of over 55% in size
#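 Compound effects on proliferation are scored in DT40 Tdp1-/-;hTDP1 cells in the absence of CPT. ATP levels (CellTiter-Glo luminescence) are recorded after a ≥48 hr, 37 °C incubation.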
# HT1080 IDH1KD tx: kills HT-1080 cells with IDH1 knockdown. 360,000 tested, 2% active. AID 686971. Potency, µM (top dose mostly 46.1 µM), actives largely listed as cytotoxic. HT-1080 IDH1 knockdown viability, ATP luminescence, 48 h
#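 Knockdown cells (IDH1KD HT-1080) received compounds 2 h after plating at 750 cells/well and were kept 48 h at 37 °C in 5% FBS RPMI. A CellTiter-Glo luminescence read gave % activity for curve fitting.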
# HT1080NT lethal: kills 2HG-producing HT-1080-NT fibrosarcoma cells. Potency, µM (doses to about 46.1 µM), most hits filed as cytotoxic. AID 686970. HT-1080-NT fibrosarcoma viability, CellTiter-Glo ATP luminescence, 48 h. 360,000 tested, 1.6% active;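 further: NT is the 2HG producing partner of a matched IDH1 knockdown line; nearly all actives have a fitted effect of over 55% in size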
#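 750 cells/well, RPMI + 5% FBS; 2 h settle, compound pin-transfer, 48 h at 37 degrees C. CellTiter-Glo 10 min RT, luminescence. Normalized to DMSO and media-only wells.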
# DT40 TDP1 CPT: growth inhibition of DT40 Tdp1-/-;hTDP1 cells with camptothecin (screen for TDP1 inhibitors) | chicken DT40 Tdp1-/-;hTDP1 cells + 20 nM CPT, ATP luminescence, 48 h | Potency, µM (series often up to 46.2 µM), hits mostly inhibitors | 420,000 tested, 12% active | AID 686979; further: nearly all actives have a fitted effect of over 55% in size
#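 Chicken DT40 Tdp1-/- cells stably complemented with human TDP1 were seeded at 400 cells/well in medium containing 20 nM camptothecin, exposed to pin-transferred compounds, and grown at 37 °C for at least 48 hr. Viability was read as ATP luminescence.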
# IL-1B inflam inh: inflammasome signaling inhibition, IL-1 beta readout | THP-1 LPS/ATP IL-1B secretion, AlphaLISA, 16 h; stronger effect = lower value | activity change, % at 57.5 µM | 360,000 tested, 4.7% active | AID 743279; in the data active means activity change below about -50%; inconclusive means mostly about -30% to -49%
#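 Secreted IL-1B measured by AlphaLISA bead assay after 16 h compound exposure of THP-1 cells; compounds (final up to 57.5 uM) added 1 h before LPS (250 ng/mL) and ATP (1.25 mM) stimulation; lower signal means less secretion.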
# Numbers stand for hits; i = inactive; ? = inconclusive; nt = no result shown; [ ] = another dose, or the depositor's remark. Unless noted, the call rests on the fitted dose curve; in most records, active means well fitted curve in the direction sought with a large enough effect; inconclusive means small, poorly fitted or top-dose-only effect, or another doubt; inactive means no such curve, though single readings can be large; an effect the other way counts as inactive or inconclusive.
SMILES,TDP1 cell noCPT,HT1080 IDH1KD tx,HT1080NT lethal,DT40 TDP1 CPT,IL-1B inflam inh
COc1ccc(C2C(C#N)=C(C)NC3=C2C(=O)c2ccccc23)cc1 (stereo unspecified),26µM,i,i,?,i
O=C(COc1ccccc1Cl)Nc1ccc(CN2CCCCC2)cc1,?,i,i,i,i
Cc1ccc(N(C(=O)c2csnn2)C(C(=O)NC2CCCCC2)c2ccncc2)c(C)c1 (stereo unspecified),i,i,i,i,i
CCc1nc2nc(C)c(NS(=O)(=O)c3ccc(C)cc3)c(=O)n2[nH]1,i,nt,nt,i,nt
Cc1ccc(NS(=O)(=O)c2ccc(Br)s2)nc1,i,i,i,i,i
Cc1ccc(N(CC(O)CN2C(=O)NC(C)(C)C2=O)S(=O)(=O)c2ccc([N+](=O)[O-])cc2)cc1 (stereo unspecified),i,i,i,i,i
Cc1cc([N+](=O)[O-])ccc1NC(=O)/C=C/c1cccs1,?,i,i,i,?
COc1ccccc1/C=C/C1(C(=O)NC2CCCC2)CC(=O)N1c1ccc(C)cc1 (stereo unspecified),23µM,?,?,?,i
Cc1ccc(/C=C/C(=O)Nc2ccc(Oc3ccccc3)cc2)o1,?,?,?,?,-83
O=C(N/N=C/C(Br)=C/c1ccccc1)c1ccncc1,1.6µM,?,i,1.6µM,-84
CCn1ccnc1C(O)(c1ccccc1)c1ccccc1,i,i,i,i,i
O=[N+]([O-])c1cccc(NC(=S)Nc2nc(-c3ccccc3Cl)cs2)c1,18.4µM,18.4µM,?,?,-59.0
O=C(CNC(=O)C1CCCCC1)OCC(=O)c1ccccc1,i,nt,nt,i,nt
COc1ccc(OC)c(N=Cc2c(O)c3ccccc3oc2=O)c1,?,i,i,?,i
COc1ccc(C(=O)Nc2cccc(S(=O)(=O)N3CCCC3)c2)cc1S(=O)(=O)N1CCOCC1,?,i,i,?,i
O=C(NCc1ccccc1)C(c1cc2ccccc2o1)n1c(=O)c(-c2ccco2)nc2ccccc21 (stereo unspecified),?,i,i,?,i
COC(=O)Cc1[nH]nc2c1C(C1C=CCCC1)C(C#N)=C(N)O2 (stereo unspecified),25.9µM,i,i,?,-61.6
CCc1ccc(CN(Cc2cn[nH]c2-c2ccc(OC)cc2)C(=O)Nc2cc(Cl)ccc2OC)cc1,23µM,nt,nt,16µM,nt
COc1ccc(/C=N\NC(=O)c2sccc2C)cc1Cn1nc(C)cc1C,?,i,i,7.3µM,i
CC(C)CC(NC(N)=O)C(=O)NCc1ccccc1Cl (stereo unspecified),i,i,i,i,i
COc1ccc(C(=O)OCC(=O)c2ccco2)cc1[N+](=O)[O-],i,i,i,i,i
O=C(CSc1cccc[n+]1[O-])Nc1cc(Cl)ccc1[N+](=O)[O-],?,i,i,?,i
CCOc1cc(C(=O)Nc2ccc3nc(Nc4cccc(Cl)c4)cc(C)c3c2)cc(OCC)c1OCC,6.5µM,nt,nt,4.6µM,nt
CCC(C)NC(=O)c1ccc2nc(-c3ccco3)c(-c3ccco3)nc2c1 (stereo unspecified),13µM,nt,nt,16µM,nt
CCC(=O)c1ccc(N2CCN(C(=O)COc3ccccc3F)CC2)c(F)c1,13µM,i,i,?,i
SMILES,TDP1 cell noCPT,HT1080 IDH1KD tx,HT1080NT lethal,DT40 TDP1 CPT,IL-1B inflam inh
c1ccc2c(NCC3CCCO3)nc(N3CCOCC3)nc2c1 (stereo unspecified),i,i,i,i,i
O=C1c2ccccc2-c2nnc(-c3ccc(F)cc3)cc21,9.2µM,i,i,?,i
CC(=O)Nc1nc2ccc(NC(=O)c3ccco3)cc2s1,18.4µM,i,i,?,i
COc1ccc(-c2nc3ccccc3c(=O)n2NC(=S)N(C)C)cc1,11.6µM,i,i,11.6µM,i
O=C(COC(=O)CNC(=O)C1CCCCC1)NC1CC1,i,nt,nt,i,nt
CC(=O)c1c(C)[nH]c2ccc(OCC(O)CNCCc3ccccc3)cc12 (stereo unspecified),16µM,nt,nt,?,nt
Cc1c(C(=O)N2CC[C@@H]3CCCC[C@H]3C2)sc2ncnc(NCCc3ccccn3)c12,?,nt,nt,i[9.04 µM],nt
COc1ccccc1N(C(=O)c1snc(C(N)=O)c1N)C(C(=O)NC1CCCCC1)c1cccc(OC)c1OC (stereo unspecified),16µM,i,i,?,i
COc1ccccc1Nc1nc(C)c(C(=O)Nc2ccccc2)s1,?,i,i,15µM,-53
O=S(=O)(NOCc1ccc(Cl)cc1)c1ccc(Cl)cc1,i,i,i,i,i
